D2 antag: antagonizes the human D2 dopamine receptor; P14416; HEK293 TREx D2 cells, calcium flux, dopamine EC80; inhibition, % at 10 µM; 340,000 compounds, 2% hits; AID 485344; in the data active means inhibition above about 30%; inactive means below that, where a call was filed; further: 0% is about no effect
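Cells plated overnight at 30 C with tetracycline; no-wash calcium dye, 30–90 min RT; 10 s baseline; compound pinned; 180 s read; EC80 dopamine added; another 180 s read.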
Anesthetic bind: candidate novel general anesthetic via apoferritin binding | P02791 | apoferritin/1-aminoanthracene competitive binding, fluorescence | Potency, µM (top dose mostly 77.5 µM), for the others: at the top dose activity change, negative = displacement, most hits filed as inhibitors | 350,000 compounds, 0.074% hits; active means well fitted inhibition curve with a large enough effect; inconclusive means small, poorly fitted or top-dose-only effect; inactive means no such curve, though single readings can be large or run the other way; further: potency means the concentration at half of the fitted maximal effect; on the % scale 0 is the no-effect control and ±100 the full control effect; nearly all actives have a fitted effect of over 20% in size
Target sequence (P02791 2-175 limits assumed): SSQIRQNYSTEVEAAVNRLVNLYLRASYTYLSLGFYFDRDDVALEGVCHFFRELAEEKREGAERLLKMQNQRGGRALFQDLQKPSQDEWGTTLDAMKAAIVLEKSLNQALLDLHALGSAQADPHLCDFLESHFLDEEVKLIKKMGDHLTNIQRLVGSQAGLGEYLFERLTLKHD
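In PBS, apoferritin at 10 uM is loaded with 1-AMA from a 50% saturated solution. After 10 min of compound exposure at ambient temperature, reduced 535 nm fluorescence indicates probe displacement.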
D2 PAM-1: positive allosteric modulators of human D2 dopamine receptor. P14416. HEK293 T-REx D2, calcium flux, EC20 dopamine potentiation. potentiation, % at 10 µM. 340,000 compounds, 0.34% hits. AID 485347;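 active means potentiation over 3 SD above the plate norm, cut at about 30% in these data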; further: 0% is about no effect
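Using a no-wash calcium dye in inducible, force-coupled HEK293 Trex cells expressing D2, we tracked fluorescence each second for 180 s after compound, then for 180 s after EC20 dopamine to detect augmented signalling.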
D2 PAM-2: positive allosteric modulators of human D2 dopamine receptor. P14416. DiscoveRx D2 beta-arrestin cells, luminescence, 90 min; 100% = 57 uM dopamine signal. potentiation, % (concentration not given with the values). 360,000 compounds, 0.23% hits. AID 624464; in the data active means potentiation above about 50%; inconclusive means mostly about 30% to 49%
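PathHunter beta-arrestin assay in DiscoveRx D2 cells. Compounds were added with an EC20 of dopamine (50 nM final) for 90 min at 37 deg C. Luminescence was read 1 h after detection reagent, with 57 uM dopamine as the EC100 control.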
D2 ag-1: activates the human D2 dopamine receptor. DiscoveRx PathHunter D2 beta-arrestin, luminescence, 90 min; 100% = 57 uM dopamine signal. activation, % (no concentration beside the values). 360,000 compounds, 0.084% hits. P14416; in the data active means activation above about 40%; inconclusive means between about 15% and that limit
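DiscoveRx PathHunter D2 beta-arrestin cells (2,100/well) attached overnight, then compound-stimulated 90 min at 37 C in HBSS/10 mM HEPES/0.1% Tween-20 buffer; beta-galactosidase complementation read by luminescence after 1 h at ambient temperature. Dopamine 57 uM final (EC100) as control.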
D2 ag-2: agonists of human D2 dopamine receptor. 340,000 compounds, 0.53% hits. HEK293 T-REx D2 cells, calcium flux agonist mode. AID 485358. activation, % at 2 µM. P14416;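 active means activation over 3 SD above normal in the single-dose calcium agonist read, cut at about 30% in these data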; further: 0% is about no effect
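In this primary screen, compounds producing a positive calcium signal within 180 s of addition to tetracycline-induced, force-coupled HEK293 Trex D2 cells are flagged; cells are dye-loaded with a no-wash calcium kit beforehand.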
* marks the source's active call; other numbers are inactive results; ? = inconclusive; . = not tested or not shown. Rows were chosen to be rich in hits. Some 2.5% of all compounds tested hit in one or more screens of this group.

SMILES	D2 antag	Anesthetic bind	D2 PAM-1	D2 PAM-2	D2 ag-1	D2 ag-2
COc1cc(OC)c(-c2nc(-c3ccncc3)no2)cc1OC	1.9	-6.2%	-10.3	20.4	1.5	0.3
CC1=C(C(=O)OCC2CCCO2)C(c2coc3ccc(C)cc3c2=O)C2=C(CCCC2=O)N1 (stereo unspecified)	-4.8	-8.0%	31.1*	-5.9	-4.1	0.2
O=[N+]([O-])c1cc(-c2nc3nc4ccccc4nc3n2CCc2ccccc2)cc([N+](=O)[O-])c1	67.5*	-4.2%	1.6	10.6	13.5	-0.2
CCc1ccc(-c2cc(C)no2)cc1S(=O)(=O)NC(C)Cc1ccco1 (stereo unspecified)	4.5	-1.9%	84.5*	-0.1	2.0	0.2
CCOC(=O)[C@@H]1[C@H]2COc3ccc(Br)cc3[C@H]2N2C(=O)N(c3ccc(OC)cc3)C(=O)[C@]12C	.	.	.	-14.5	-1.9	.
COC(=O)C1=C(Cn2cnc3ccccc32)NC(=O)NC1c1cc(C)ccc1C (stereo unspecified)	-8.8	-0.7%	-2.6	90.7*	51.6*	0.8
CCOC(=O)c1ccc(N(C(=O)c2ccco2)C(C(=O)NC2CCCC2)c2ccncc2)cc1 (stereo unspecified)	35.8*	-1.4%	5.4	6.1	3.1	-0.5
CC(Sc1nc(NC(C)(C)C)nc(N(C)C)n1)C(=O)Nc1ccccc1 (stereo unspecified)	-25.3	-5.0%	-23.2	-30.9	2.9	0.0
CC(C)CN1CCC(=O)N([C@H](CN=[N+]=[N-])Cc2ccccc2)CC1	-6.0	-9.6%	-4.2	-3.6	-2.2	0.4
CCn1c(SCC(=O)N2c3ccccc3Sc3ccccc32)nnc1-c1ccco1	-13.3	?	39.8*	9.6	2.2	0.8
CCOCc1nnc(NC(=O)c2ccc(OC)cc2)s1	32.9*	1.8%	-6.7	-4.6	1.7	0.9
O=C(CSCCc1ccccn1)Nc1ccccn1	3.1	-7.5%	3.4	1.1	1.4	-1.3
Cc1ccc(-n2nc(C(=O)N3CCCCC3C)c(=O)n(C)c2=O)cc1 (stereo unspecified)	.	-0.3%	-5.7	.	.	-1.5
CCN(CC)CCOc1cccc(C(C)C)c1	72.8*	-8.8%	.	-30.9	3.0	2.1
COc1ccccc1CNC(=O)CCC(=O)N1CC(C)Sc2ccccc21 (stereo unspecified)	31.7*	-17.4%	-6.7	-10.5	-9.5	-0.1
CC(C)OCCCNC(=O)Cc1ccc(F)cc1	57.1*	-2.2%	-20.4	-3.3	-1.3	0.9
CCOc1ccc(C(=O)NC(=S)Nc2ccc(NC(=O)CC)cc2)cc1[N+](=O)[O-]	-8.1	?	-8.8	-12.0	-3.0	0.3
CC(C)=CC(=O)OCC(=O)Nc1ccc(Cl)cc1	1.8	-14.5%	9.0	3.4	0.7	-1.7
COc1ccc(C)cc1NC(=O)C(NS(=O)(=O)c1cccs1)c1ccccc1 (stereo unspecified)	.	-11.3%	-0.2	.	.	.
C[C@H](NC(=O)c1nc[nH]c1C(=O)N[C@@H](C)c1ccccc1)c1ccccc1	-2.8	.	19.2	-3.6	-2.5	0.2
O=C(Nc1cccc(Cl)c1Cl)c1cc(S(=O)(=O)N2CCCc3ccccc32)ccc1F	.	0.8%	8.1	.	.	-0.1
CC1(c2ccccc2)NC(=O)N(CCOc2ccccc2)C1=O (stereo unspecified)	6.7	-22.0%	-3.5	-4.7	-0.1	-0.3
CCN1C(=O)[C@H]2[C@@H](c3ccc(C)cc3)N3C(=O)N(c4cccc(Br)c4)C(=O)[C@@]3(C)[C@H]2C1=O	.	.	.	-7.9	0.6	.
COc1cc(Br)cc(/C=N/N(CCO)C2=NS(=O)(=O)c3ccccc32)c1OC	38.0*	-11.3%	-26.2	-23.4	-3.3	-1.6
COc1cccc(NC(=O)CSCC(=O)Nc2ccccc2)c1	17.0	-11.1%	-14.1	-10.7	-1.7	-0.1
Cc1ccccc1OCC(O)CN1CCN(CC(O)COc2ccccc2C)CC1 (stereo unspecified)	61.6*	-22.9%	-30.4	-26.7	-3.2	0.9
Cc1ccc(S(=O)(=O)Cn2nnnc2C(c2ccccc2)N2CCN(c3ccccc3)CC2)cc1 (stereo unspecified)	23.8	-5.1%	1.0	-27.1	-0.7	0.5

Screens: PubChem, National Center for Advancing Translational Sciences (NCATS)
